Results taken from the supplement of paper PMC10849652.
Targets with a hit are over-represented here; the source holds about 7,900 in all. About 0.6% of all pairs of compound and target were hits.

Legend:
Assay in all cases: log2 fold change, soluble protein after heating vs DMSO (PISA); higher = thermal stabilisation; K562 cells, 10 uM, 30 min; active = over 0.2 and 3.5 SD of the protein, either way, in both replicates (recomputed)
saracatinib = compound: CN1CCN(CCOc2cc(OC3CCOCC3)c3c(Nc4c(Cl)ccc5c4OCO5)ncnc3c2)CC1 [saracatinib]
Outline: (§1)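 K562 cells at 2×10^6 cells/mL were treated for 30 min with 10 μM compound, and aliquots were heated for 3 min over 48°C-58°C before pooling. Extraction used PBS with 0.5% NP-40 at 4°C, and soluble protein was the supernatant after 21,000xg for 90 min, measured by TMTpro 16plex LC-MS/MS with channel sums equalised. Thermal stability values, relative to control samples and from duplicates, are log2 fold changes.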

sotrastaurin = compound: CN1CCN(c2nc(C3=C(c4c[nH]c5ccccc45)C(=O)NC3=O)c3ccccc3n2)CC1 [sotrastaurin]
Outline: as §1

alvocidib = compound: CN1CC[C@H](c2c(O)cc(O)c3c(=O)cc(-c4ccccc4Cl)oc23)[C@H](O)C1 [alvocidib]
Outline: as §1

Tubastatin A = compound: CN1CCc2c(c3ccccc3n2Cc2ccc(C(=O)NO)cc2)C1 [Tubastatin A]
Outline: as §1

[1] = compound: CNC(=O)C1=CC=CC=C1NC2=NC(=NC=C2Cl)NC3=C(C=C(C=C3)N4CCOCC4)OC
Outline: as §1

defactinib = compound: CNC(=O)c1ccc(Nc2ncc(C(F)(F)F)c(NCc3nccnc3N(C)S(C)(=O)=O)n2)cc1 [defactinib]
Outline: as §1

rucaparib = compound: CNCc1ccc(-c2[nH]c3cc(F)cc4c3c2CCNC4=O)cc1 [rucaparib]
Outline: as §1

[2] = compound: CNc1nc(-c2ccc3c(N)n[nH]c3c2)cc(N2C[C@@H](C(=O)NC3CCCCC3)CC[C@H]2C)n1
Outline: as §1

encorafenib = compound: COC(=O)N[C@@H](C)CNc1nccc(-c2cn(C(C)C)nc2-c2cc(Cl)cc(NS(C)(=O)=O)c2F)n1 [encorafenib]
Outline: as §1

[3] = compound: COC(=O)[C@H](CCSC)NC(=O)C1=C(C=C(C=C1)NC[C@H](CS)N)C2=CC=CC=C2
Outline: as §1

[4] = compound: COC1=CC=C(C=C1)CN2C=CC3=C2C=C(C=C3)C(=O)NO
Outline: as §1

filanesib = compound: CON(C)C(=O)N1N=C(c2cc(F)ccc2F)S[C@@]1(CCCN)c1ccccc1 [filanesib]
Outline: as §1

zotarolimus = compound: CO[C@H]1C[C@@H]2CC[C@@H](C)[C@@](O)(O2)C(=O)C(=O)N2CCCC[C@H]2C(=O)O[C@H]([C@H](C)C[C@@H]2CC[C@H](n3cnnn3)[C@H](OC)C2)CC(=O)[C@H](C)/C=C(\C)[C@@H](O)[C@@H](OC)C(=O)[C@H](C)C[C@H](C)/C=C/C=C/C=C/1C [zotarolimus]
Outline: as §1

idasanutlin = compound: COc1cc(C(=O)O)ccc1NC(=O)[C@@H]1N[C@@H](CC(C)(C)C)[C@](C#N)(c2ccc(Cl)cc2F)[C@H]1c1cccc(Cl)c1F [idasanutlin]
Outline: as §1

alisertib = compound: COc1cc(Nc2ncc3c(n2)-c2ccc(Cl)cc2C(c2c(F)cccc2OC)=NC3)ccc1C(=O)O [alisertib]
Outline: as §1

[5] = compound: COc1cc2nc(-c3cc(F)ccc3O)nc(N[C@@H]3CNC[C@H]3C(C)(C)O)c2cc1OC
Outline: as §1

gefitinib = compound: COc1cc2ncnc(Nc3ccc(F)c(Cl)c3)c2cc1OCCCN1CCOCC1 [gefitinib]
Outline: as §1

[6] = compound: COc1cccc2cc(-c3nc([C@H]4CC[C@H](C(=O)O)CC4)n4ncnc(N)c34)[nH]c12
Outline: as §1

lapatinib = compound: CS(=O)(=O)CCNCc1ccc(-c2ccc3ncnc(Nc4ccc(OCc5cccc(F)c5)c(Cl)c4)c3c2)o1 [lapatinib]
Outline: as §1

pictilisib = compound: CS(=O)(=O)N1CCN(Cc2cc3nc(-c4cccc5[nH]ncc45)nc(N4CCOCC4)c3s2)CC1 [pictilisib]
Outline: as §1

Measured: log2 fold change

ALDH18A1 (UniProt P54886)
Sequence of UniProt P54886 (P54886 whole entry, looked up): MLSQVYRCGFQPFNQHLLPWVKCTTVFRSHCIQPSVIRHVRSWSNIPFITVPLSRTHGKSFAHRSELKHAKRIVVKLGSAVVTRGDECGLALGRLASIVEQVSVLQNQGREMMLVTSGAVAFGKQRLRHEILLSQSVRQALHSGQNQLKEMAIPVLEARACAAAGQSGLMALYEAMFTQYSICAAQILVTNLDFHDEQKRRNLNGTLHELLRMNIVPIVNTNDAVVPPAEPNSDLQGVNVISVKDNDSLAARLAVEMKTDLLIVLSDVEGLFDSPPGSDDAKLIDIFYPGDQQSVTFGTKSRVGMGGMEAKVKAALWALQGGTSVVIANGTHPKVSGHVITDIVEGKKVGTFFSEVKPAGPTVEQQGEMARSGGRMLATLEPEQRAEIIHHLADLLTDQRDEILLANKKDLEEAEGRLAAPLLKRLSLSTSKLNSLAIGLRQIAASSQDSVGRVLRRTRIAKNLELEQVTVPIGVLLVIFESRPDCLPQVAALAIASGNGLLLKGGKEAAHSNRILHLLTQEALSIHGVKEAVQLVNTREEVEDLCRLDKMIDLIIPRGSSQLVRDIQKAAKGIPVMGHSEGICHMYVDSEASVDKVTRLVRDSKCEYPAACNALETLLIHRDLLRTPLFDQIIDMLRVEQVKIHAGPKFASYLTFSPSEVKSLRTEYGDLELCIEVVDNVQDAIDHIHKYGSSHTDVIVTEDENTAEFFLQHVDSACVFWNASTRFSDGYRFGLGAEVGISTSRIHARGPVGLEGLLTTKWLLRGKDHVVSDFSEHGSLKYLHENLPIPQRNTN
inactive: saracatinib -0.038 | sotrastaurin -0.178 | alvocidib 0.063 | Tubastatin A -0.027 | [1] -0.065 | defactinib -0.122 | rucaparib 0.001 | [2] -0.281 | encorafenib 0.098 | [3] -0.047 | [4] -0.024 | filanesib -0.01 | zotarolimus 0.045 | idasanutlin -0.233 | alisertib -0.09 | [5] 0.215 | gefitinib -0.18 | [6] 0.067 | pictilisib -0.101
active: lapatinib -0.652

ABHD16A (UniProt O95870)
inactive: saracatinib 0.01 | sotrastaurin 0.214 | alvocidib -0.033 | Tubastatin A 0.004 | [1] 0.031 | defactinib -0.065 | rucaparib -0.017 | [2] 0.162 | encorafenib -0.05 | [3] 0.031 | [4] 0.051 | filanesib 0.067 | zotarolimus 0.204 | idasanutlin -0.042 | alisertib -0.049 | gefitinib 0.158 | [6] -0.039 | lapatinib 0.235 | pictilisib 0.018
active: [5] 0.347

ACP2 (UniProt P11117)
Sequence of UniProt P11117 (P11117 whole entry, looked up): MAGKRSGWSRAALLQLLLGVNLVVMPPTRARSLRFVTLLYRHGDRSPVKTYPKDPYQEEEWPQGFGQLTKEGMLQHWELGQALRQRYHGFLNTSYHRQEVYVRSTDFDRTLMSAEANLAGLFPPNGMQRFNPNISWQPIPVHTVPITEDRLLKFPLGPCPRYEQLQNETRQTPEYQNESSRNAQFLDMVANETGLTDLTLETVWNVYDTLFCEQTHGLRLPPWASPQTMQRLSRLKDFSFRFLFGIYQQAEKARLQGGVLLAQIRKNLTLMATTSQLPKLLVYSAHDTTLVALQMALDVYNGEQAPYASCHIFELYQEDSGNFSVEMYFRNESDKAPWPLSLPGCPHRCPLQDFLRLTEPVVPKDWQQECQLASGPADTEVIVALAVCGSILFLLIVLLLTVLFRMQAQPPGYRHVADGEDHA
inactive: saracatinib 0.026 | sotrastaurin 0.022 | alvocidib 0.003 | Tubastatin A -0.036 | [1] -0.006 | defactinib 0.01 | rucaparib -0.089 | [2] -0.055 | encorafenib 0.018 | [3] -0.006 | [4] -0.034 | filanesib -0.121 | zotarolimus -0.016 | idasanutlin -0.026 | alisertib 0.036 | [5] -0.002 | gefitinib 0.001 | [6] 0.053 | lapatinib 0.038 | pictilisib -0.031

BRD3 (UniProt Q15059)
active: Tubastatin A -0.571
inactive: saracatinib 0.093 | sotrastaurin -0.116 | alvocidib -0.076 | [1] 0.011 | defactinib -0.319 | rucaparib -0.083 | [2] 0.325 | encorafenib 0.086 | [3] -0.128 | [4] 0.027 | filanesib 0.297 | zotarolimus -0.077 | idasanutlin -0.012 | alisertib -0.035 | [5] 0.086 | gefitinib 0.227 | [6] -0.002 | lapatinib -0.057 | pictilisib 0.081

ACSL3 (UniProt O95573)
inactive: saracatinib 0 | sotrastaurin -0.014 | alvocidib -0.037 | Tubastatin A -0.022 | [1] -0.008 | defactinib -0.043 | rucaparib -0.002 | [2] 0.041 | encorafenib 0.008 | [3] -0.01 | [4] 0.126 | filanesib -0.045 | zotarolimus 0.019 | idasanutlin -0.127 | alisertib 0.026 | [5] 0.046 | gefitinib 0.021 | [6] 0.037 | lapatinib 0 | pictilisib 0.022

AHSA1 (UniProt O95433)
Sequence of UniProt O95433 (O95433 whole entry, looked up): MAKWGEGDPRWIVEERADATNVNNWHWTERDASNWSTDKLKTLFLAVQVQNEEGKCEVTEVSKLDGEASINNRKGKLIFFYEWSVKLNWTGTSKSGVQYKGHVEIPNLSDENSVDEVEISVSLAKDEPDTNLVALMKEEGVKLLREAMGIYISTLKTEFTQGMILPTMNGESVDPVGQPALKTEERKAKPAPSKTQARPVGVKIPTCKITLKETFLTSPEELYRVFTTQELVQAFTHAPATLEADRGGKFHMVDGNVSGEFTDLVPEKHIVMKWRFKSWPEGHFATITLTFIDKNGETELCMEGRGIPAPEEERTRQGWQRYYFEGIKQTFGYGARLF
inactive: saracatinib 0.022 | sotrastaurin 0.014 | alvocidib -0.039 | Tubastatin A -0.003 | [1] 0 | defactinib -0.061 | rucaparib -0.084 | [2] 0.011 | encorafenib 0.02 | [3] -0.008 | [4] -0.029 | filanesib -0.061 | zotarolimus 0.003 | idasanutlin -0.064 | alisertib -0.037 | [5] 0.109 | gefitinib 0.022 | [6] 0.031 | lapatinib -0.02 | pictilisib -0.023

ARL6IP4 (UniProt Q66PJ3)
inactive: saracatinib -0.026 | sotrastaurin 0.023 | alvocidib -0.024 | Tubastatin A -0.024 | [1] -0.05 | defactinib -0.038 | rucaparib 0.01 | [2] -0.002 | encorafenib -0.059 | [3] 0.016 | [4] -0.025 | filanesib 0.023 | zotarolimus 0.014 | idasanutlin 0.172 | alisertib -0.053 | [5] 0.002 | gefitinib -0.039 | [6] 0.05 | lapatinib -0.023 | pictilisib -0.007

ANXA5 (UniProt P08758)
Sequence of UniProt P08758 (P08758 whole entry, looked up): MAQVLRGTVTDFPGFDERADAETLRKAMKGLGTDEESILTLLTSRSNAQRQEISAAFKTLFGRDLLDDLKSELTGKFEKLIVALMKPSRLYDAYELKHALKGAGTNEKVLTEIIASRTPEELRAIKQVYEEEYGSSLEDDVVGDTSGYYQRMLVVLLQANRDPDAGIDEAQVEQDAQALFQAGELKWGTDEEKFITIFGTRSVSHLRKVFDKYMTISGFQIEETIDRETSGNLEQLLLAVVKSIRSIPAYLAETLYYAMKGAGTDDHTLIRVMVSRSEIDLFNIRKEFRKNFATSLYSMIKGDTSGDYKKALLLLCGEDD
inactive: saracatinib -0.023 | sotrastaurin -0.038 | alvocidib -0.083 | Tubastatin A -0.006 | [1] 0.039 | defactinib -0.082 | rucaparib -0.001 | [2] 0.012 | encorafenib 0.083 | [3] -0.062 | [4] 0.033 | filanesib -0.033 | zotarolimus 0.049 | idasanutlin -0.013 | alisertib -0.006 | [5] 0.009 | gefitinib 0.05 | [6] -0.032 | lapatinib 0.015 | pictilisib -0.021

ALG5 (UniProt Q9Y673)
Sequence of UniProt Q9Y673 (Q9Y673 whole entry, looked up): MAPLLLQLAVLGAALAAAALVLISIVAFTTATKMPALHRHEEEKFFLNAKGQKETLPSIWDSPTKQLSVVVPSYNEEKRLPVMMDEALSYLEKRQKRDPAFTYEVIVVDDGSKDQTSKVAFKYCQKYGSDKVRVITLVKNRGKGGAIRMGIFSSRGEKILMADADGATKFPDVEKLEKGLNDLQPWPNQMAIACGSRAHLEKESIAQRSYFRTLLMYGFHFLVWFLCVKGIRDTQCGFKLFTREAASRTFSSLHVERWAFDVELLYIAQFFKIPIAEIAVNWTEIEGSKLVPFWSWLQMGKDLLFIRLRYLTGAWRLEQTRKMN
inactive: saracatinib -0.011 | sotrastaurin -0.071 | alvocidib -0.088 | Tubastatin A 0.005 | [1] 0.016 | defactinib -0.055 | rucaparib -0.113 | [2] 0.008 | encorafenib -0.025 | [3] -0.036 | [4] 0 | filanesib -0.054 | zotarolimus 0.039 | idasanutlin -0.139 | alisertib 0.675 | [5] 0.095 | gefitinib 0.023 | [6] 0.013 | lapatinib 0.046 | pictilisib 0.075

ACSF3 (UniProt Q4G176)
Sequence of UniProt Q4G176 (Q4G176 whole entry, looked up): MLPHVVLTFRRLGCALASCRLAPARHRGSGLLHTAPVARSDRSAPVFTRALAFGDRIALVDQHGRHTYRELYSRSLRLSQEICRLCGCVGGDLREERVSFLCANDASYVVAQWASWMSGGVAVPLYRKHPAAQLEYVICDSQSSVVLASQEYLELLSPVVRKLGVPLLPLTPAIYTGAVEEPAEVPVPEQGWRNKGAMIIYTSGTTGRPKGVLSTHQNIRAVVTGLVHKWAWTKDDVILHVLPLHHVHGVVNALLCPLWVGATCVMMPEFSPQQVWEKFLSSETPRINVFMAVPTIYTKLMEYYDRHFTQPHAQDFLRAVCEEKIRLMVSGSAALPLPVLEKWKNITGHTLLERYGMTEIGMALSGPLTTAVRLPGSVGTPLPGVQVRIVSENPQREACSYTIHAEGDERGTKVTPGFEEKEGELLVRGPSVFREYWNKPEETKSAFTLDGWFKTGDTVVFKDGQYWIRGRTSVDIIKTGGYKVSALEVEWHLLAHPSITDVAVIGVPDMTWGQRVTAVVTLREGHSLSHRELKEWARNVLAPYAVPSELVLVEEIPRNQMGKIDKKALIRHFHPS
inactive: saracatinib 0.079 | sotrastaurin 0.002 | alvocidib 0.026 | Tubastatin A -0.067 | [1] 0.099 | defactinib -0.058 | rucaparib -0.051 | [2] -0.016 | encorafenib 0.146 | [3] -0.019 | [4] -0.099 | filanesib -0.045 | zotarolimus -0.01 | idasanutlin 0.051 | alisertib 0.001 | [5] -0.053 | gefitinib -0.096 | [6] 0.054 | lapatinib -0.004 | pictilisib 0.064

AP2M1 (UniProt Q96CW1)
Sequence of UniProt Q96CW1 (Q96CW1 whole entry, looked up): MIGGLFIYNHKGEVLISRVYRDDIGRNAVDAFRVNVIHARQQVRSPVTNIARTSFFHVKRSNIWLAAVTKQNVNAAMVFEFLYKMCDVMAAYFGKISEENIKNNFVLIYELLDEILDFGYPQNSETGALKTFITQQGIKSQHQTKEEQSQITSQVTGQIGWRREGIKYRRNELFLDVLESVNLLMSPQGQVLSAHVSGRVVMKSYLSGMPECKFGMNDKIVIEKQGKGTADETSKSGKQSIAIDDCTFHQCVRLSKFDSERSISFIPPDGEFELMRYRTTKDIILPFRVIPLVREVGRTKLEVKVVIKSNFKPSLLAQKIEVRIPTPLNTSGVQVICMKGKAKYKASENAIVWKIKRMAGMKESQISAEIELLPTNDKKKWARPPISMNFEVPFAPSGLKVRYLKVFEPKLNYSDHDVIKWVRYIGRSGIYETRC
inactive: saracatinib 0.032 | sotrastaurin 0.008 | alvocidib 0.017 | Tubastatin A 0.002 | [1] 0.005 | defactinib 0.016 | rucaparib 0.026 | [2] 0.001 | encorafenib 0.008 | [3] -0.014 | [4] -0.008 | filanesib 0.048 | zotarolimus 0.017 | idasanutlin -0.018 | alisertib -0.06 | [5] 0.01 | gefitinib 0.032 | [6] 0.01 | lapatinib 0.014 | pictilisib -0.021

AKAP8L (UniProt Q9ULX6)
inactive: saracatinib -0.127 | sotrastaurin -0.203 | alvocidib -0.21 | Tubastatin A 0.055 | [1] -0.097 | rucaparib -0.008 | [2] 0.027 | encorafenib 0.025 | [3] 0.049 | [4] 0.032 | filanesib 0.064 | zotarolimus 0.097 | idasanutlin 0.205 | alisertib 0.041 | [5] -0.212 | gefitinib 0.008 | [6] 0.001 | lapatinib 0.034 | pictilisib 0.019
active: defactinib -0.477

AKR1C3 (UniProt P42330)
Sequence of UniProt P42330 (P42330 whole entry, looked up): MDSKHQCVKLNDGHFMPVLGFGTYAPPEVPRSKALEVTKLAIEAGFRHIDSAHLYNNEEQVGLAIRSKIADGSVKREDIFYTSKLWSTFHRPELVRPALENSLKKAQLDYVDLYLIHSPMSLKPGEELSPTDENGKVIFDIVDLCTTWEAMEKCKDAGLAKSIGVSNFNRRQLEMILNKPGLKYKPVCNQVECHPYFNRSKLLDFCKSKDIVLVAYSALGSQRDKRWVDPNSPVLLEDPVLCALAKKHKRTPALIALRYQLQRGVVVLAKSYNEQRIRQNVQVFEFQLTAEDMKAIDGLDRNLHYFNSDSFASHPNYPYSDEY
inactive: saracatinib 0.05 | sotrastaurin 0.093 | alvocidib -0.054 | Tubastatin A 0.044 | [1] 0.188 | defactinib 0.222 | rucaparib 0.061 | [2] 0.424 | encorafenib -0.081 | [3] 0.007 | filanesib -0.028 | zotarolimus 0.066 | idasanutlin -0.074 | alisertib -0.087 | [5] -0.176 | gefitinib 0.031 | [6] -0.214 | lapatinib -0.065 | pictilisib 0.061
active: [4] 0.87

ATP23 (UniProt Q9Y6H3)
Sequence of UniProt Q9Y6H3 (Q9Y6H3 whole entry, looked up): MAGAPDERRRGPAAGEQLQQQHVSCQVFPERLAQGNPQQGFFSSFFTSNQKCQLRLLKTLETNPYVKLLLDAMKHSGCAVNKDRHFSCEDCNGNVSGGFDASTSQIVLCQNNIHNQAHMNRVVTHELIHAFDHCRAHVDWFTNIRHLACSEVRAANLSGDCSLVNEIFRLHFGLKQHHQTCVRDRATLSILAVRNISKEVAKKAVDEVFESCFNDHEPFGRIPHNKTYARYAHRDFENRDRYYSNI
inactive: saracatinib 0.029 | sotrastaurin 0.04 | alvocidib -0.031 | Tubastatin A -0.056 | [1] 0.055 | defactinib 0.028 | rucaparib 0.096 | [2] 0.041 | encorafenib 0.001 | [3] 0.01 | [4] 0.003 | filanesib -0.082 | zotarolimus 0.005 | idasanutlin 0.032 | alisertib -0.033 | [5] -0.096 | gefitinib -0.062 | [6] 0.067 | lapatinib 0.007 | pictilisib 0.018

BMP2K (UniProt Q9NSY1)
Sequence of UniProt Q9NSY1 (Q9NSY1 whole entry, looked up): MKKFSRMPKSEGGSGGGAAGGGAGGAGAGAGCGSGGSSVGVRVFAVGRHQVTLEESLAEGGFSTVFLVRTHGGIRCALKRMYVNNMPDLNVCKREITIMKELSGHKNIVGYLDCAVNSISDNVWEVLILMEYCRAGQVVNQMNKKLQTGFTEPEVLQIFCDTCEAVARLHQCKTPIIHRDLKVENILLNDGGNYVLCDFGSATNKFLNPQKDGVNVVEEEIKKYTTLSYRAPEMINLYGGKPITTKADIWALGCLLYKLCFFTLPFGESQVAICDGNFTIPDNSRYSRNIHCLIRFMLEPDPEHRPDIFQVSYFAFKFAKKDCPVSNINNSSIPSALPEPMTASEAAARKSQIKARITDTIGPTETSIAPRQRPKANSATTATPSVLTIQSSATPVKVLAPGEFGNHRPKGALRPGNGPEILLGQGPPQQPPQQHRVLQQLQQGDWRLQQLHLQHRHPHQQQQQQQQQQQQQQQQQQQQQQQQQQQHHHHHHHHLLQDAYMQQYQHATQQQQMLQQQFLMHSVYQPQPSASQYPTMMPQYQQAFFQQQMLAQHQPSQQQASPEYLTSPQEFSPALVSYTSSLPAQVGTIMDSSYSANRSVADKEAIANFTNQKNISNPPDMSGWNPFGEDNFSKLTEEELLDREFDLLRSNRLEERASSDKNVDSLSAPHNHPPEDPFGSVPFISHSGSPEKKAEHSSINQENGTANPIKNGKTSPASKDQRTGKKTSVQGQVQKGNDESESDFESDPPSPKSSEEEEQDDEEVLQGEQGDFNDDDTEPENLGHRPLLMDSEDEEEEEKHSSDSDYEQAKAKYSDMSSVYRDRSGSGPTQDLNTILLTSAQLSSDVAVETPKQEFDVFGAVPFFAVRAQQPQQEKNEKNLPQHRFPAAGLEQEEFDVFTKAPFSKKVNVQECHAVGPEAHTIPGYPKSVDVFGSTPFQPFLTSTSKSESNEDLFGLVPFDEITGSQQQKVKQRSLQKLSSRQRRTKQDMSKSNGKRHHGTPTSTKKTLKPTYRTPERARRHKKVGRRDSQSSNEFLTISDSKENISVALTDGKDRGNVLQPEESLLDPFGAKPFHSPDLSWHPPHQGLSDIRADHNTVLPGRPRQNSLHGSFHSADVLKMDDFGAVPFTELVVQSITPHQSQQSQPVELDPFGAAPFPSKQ
inactive: saracatinib 0.071 | sotrastaurin 0.023 | alvocidib 0.088 | Tubastatin A 0.015 | [1] 0.183 | defactinib 0.179 | rucaparib 0.064 | [2] -0.029 | encorafenib -0.069 | [3] -0.012 | [4] 0.032 | filanesib -0.019 | zotarolimus 0.029 | idasanutlin -0.092 | alisertib 0 | [5] 0.055 | gefitinib 0.024 | [6] 0.111 | lapatinib 0.01 | pictilisib 0.102
